# From the supplement of paper PMC10849652
# About 7,900 targets were measured; listed, in parts, are those with a hit and a random draw of the rest. About 0.6% of all pairs of compound and target were hits. A number with no mark means an inactive call.
# Columns and labels:
# Assay in all cases: log2 fold change, soluble protein after heating vs DMSO (PISA); higher = thermal stabilisation; K562 cells, 10 uM, 30 min; active = over 0.2 and 3.5 SD of the protein, either way, in both replicates (recomputed)
# [1] = compound: Cc1ccc(NC(=O)c2ccc(CN3CC[C@H](N(C)C)C3)c(C(F)(F)F)c2)cc1Nc1nccc(-c2cncnc2)n1 [bafetinib]
# Procedure, shortened: (§1)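 Quantification of soluble protein used TMTpro 16plex LC-MS/MS, with channel sums equalised. Samples were the supernatant after 21,000xg for 90 min of pooled aliquots from K562 cells (2×10^6 cells/mL) treated with 10 μM compound for 30 min, heated for 3 min over 48°C-58°C, and extracted in PBS with 0.5% NP-40 at 4°C. Values, from duplicates, describe thermal stability against control samples on a log2 fold-change scale.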
# [2] = compound: Cc1cccc(CC(=O)N2CCc3c2ccc(-c2cn(C)c4ncnc(N)c24)c3F)n1
# Procedure, shortened: as §1
# [3] = compound: Cc1cn(-c2cc(NC(=O)c3ccc(C)c(Nc4nccc(-c5cccnc5)n4)c3)cc(C(F)(F)F)c2)cn1 [nilotinib]
# Procedure, shortened: as §1
# [4] = compound: Cc1nc(Nc2n[nH]c3c2CN(C(=O)N[C@H](CN(C)C)c2ccccc2)C3(C)C)c2sccc2n1
# Procedure, shortened: as §1
# [5] = compound: Cc1nc(Nc2ncc(C(=O)Nc3c(C)cccc3Cl)s2)cc(N2CCN(CCO)CC2)n1 [dasatinib]
# Procedure, shortened: as §1
# [6] = compound: Cc1ncc(-c2ccnc(Nc3ccc(S(C)(=O)=O)cc3)n2)n1C(C)C
# Procedure, shortened: as §1
# [7] = compound: Cn1cc(-c2ccc3c(c2)CCN3C(=O)Cc2cccc(C(F)(F)F)c2)c2c(N)ncnc21
# Procedure, shortened: as §1
# [8] = compound: Cn1cc(-c2ccc3nnc(C(F)(F)c4ccc5ncccc5c4)n3n2)cn1
# Procedure, shortened: as §1
# [9] = compound: Cn1cncc1[C@@](N)(c1ccc(Cl)cc1)c1ccc2c(c1)c(-c1cccc(Cl)c1)cc(=O)n2C [tipifarnib]
# Procedure, shortened: as §1
# [10] = compound: FC(F)(F)c1ccc(/C=C/c2nc(COc3ccc(CCCCn4ccnn4)cc3)co2)cc1 [mubritinib]
# Procedure, shortened: as §1
# [11] = compound: NC(=O)Nc1cc(-c2cccc(F)c2)sc1C(=O)N[C@H]1CCCNC1
# Procedure, shortened: as §1
# [12] = compound: NC(=O)c1cnc(N[C@@H]2CCCC[C@@H]2N)nc1Nc1cccc(-n2nccn2)c1
# Procedure, shortened: as §1
# [13] = compound: NC1(c2ccc(-c3nc4ccn5c(=O)[nH]nc5c4cc3-c3ccccc3)cc2)CCC1
# Procedure, shortened: as §1
# [14] = compound: NCC(=O)Nc1ccc(-n2nc(C(F)(F)F)cc2-c2ccc3c(ccc4ccccc43)c2)cc1
# Procedure, shortened: as §1
# [15] = compound: Nc1ccccc1NC(=O)c1ccc(CNC(=O)OCc2cccnc2)cc1 [entinostat]
# Procedure, shortened: as §1
# [16] = compound: O=C(CCCCCCC(=O)Nc1ccccc1)NO [vorinostat]
# Procedure, shortened: as §1
# [17] = compound: O=C(CCCCCCNC(=O)c1cnc(N(c2ccccc2)c2ccccc2Cl)nc1)NO [citarinostat]
# Procedure, shortened: as §1
# [18] = compound: O=C(O)c1ccc2c(c1)nc(Nc1cccc(Cl)c1)c1ccncc12 [silmitasertib]
# Procedure, shortened: as §1
# [19] = compound: O=C1NC(=O)C(c2cnc3ccccn23)=C1c1cn2c3c(cc(F)cc13)CN(C(=O)N1CCCCC1)CC2
# Procedure, shortened: as §1
# [20] = compound: c1cc(OCCN2CCCCC2)cc(-c2n[nH]c3ccc(-c4nnc[nH]4)cc23)c1
# Procedure, shortened: as §1
# Sequence of UniProt O60678 (O60678 whole entry, looked up): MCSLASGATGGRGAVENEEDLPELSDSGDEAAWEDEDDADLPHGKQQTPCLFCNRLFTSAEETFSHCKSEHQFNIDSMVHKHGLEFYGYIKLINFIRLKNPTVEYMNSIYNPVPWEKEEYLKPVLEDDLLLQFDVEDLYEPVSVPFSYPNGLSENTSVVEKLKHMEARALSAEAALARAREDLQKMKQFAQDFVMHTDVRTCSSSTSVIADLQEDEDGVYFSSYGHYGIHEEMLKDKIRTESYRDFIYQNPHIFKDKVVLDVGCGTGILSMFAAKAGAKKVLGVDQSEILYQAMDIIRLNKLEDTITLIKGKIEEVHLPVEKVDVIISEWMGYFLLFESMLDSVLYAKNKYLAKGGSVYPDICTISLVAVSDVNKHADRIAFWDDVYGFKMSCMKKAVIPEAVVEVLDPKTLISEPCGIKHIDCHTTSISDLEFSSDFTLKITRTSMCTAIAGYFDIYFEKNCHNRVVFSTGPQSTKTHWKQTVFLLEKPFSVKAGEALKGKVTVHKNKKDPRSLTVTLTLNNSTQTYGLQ
# Sequence of UniProt Q15365 (Q15365 whole entry, looked up): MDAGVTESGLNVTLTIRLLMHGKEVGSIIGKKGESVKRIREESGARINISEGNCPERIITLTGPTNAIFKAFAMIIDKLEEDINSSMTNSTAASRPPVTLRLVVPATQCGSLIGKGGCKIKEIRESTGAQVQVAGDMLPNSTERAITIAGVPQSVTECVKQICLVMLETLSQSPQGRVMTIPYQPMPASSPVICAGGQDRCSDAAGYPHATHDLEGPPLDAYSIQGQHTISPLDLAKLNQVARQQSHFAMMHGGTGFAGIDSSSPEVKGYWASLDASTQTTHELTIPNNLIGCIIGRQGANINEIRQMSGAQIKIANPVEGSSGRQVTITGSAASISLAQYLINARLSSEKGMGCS
# Sequence of UniProt Q8IZL8 (Q8IZL8 whole entry, looked up): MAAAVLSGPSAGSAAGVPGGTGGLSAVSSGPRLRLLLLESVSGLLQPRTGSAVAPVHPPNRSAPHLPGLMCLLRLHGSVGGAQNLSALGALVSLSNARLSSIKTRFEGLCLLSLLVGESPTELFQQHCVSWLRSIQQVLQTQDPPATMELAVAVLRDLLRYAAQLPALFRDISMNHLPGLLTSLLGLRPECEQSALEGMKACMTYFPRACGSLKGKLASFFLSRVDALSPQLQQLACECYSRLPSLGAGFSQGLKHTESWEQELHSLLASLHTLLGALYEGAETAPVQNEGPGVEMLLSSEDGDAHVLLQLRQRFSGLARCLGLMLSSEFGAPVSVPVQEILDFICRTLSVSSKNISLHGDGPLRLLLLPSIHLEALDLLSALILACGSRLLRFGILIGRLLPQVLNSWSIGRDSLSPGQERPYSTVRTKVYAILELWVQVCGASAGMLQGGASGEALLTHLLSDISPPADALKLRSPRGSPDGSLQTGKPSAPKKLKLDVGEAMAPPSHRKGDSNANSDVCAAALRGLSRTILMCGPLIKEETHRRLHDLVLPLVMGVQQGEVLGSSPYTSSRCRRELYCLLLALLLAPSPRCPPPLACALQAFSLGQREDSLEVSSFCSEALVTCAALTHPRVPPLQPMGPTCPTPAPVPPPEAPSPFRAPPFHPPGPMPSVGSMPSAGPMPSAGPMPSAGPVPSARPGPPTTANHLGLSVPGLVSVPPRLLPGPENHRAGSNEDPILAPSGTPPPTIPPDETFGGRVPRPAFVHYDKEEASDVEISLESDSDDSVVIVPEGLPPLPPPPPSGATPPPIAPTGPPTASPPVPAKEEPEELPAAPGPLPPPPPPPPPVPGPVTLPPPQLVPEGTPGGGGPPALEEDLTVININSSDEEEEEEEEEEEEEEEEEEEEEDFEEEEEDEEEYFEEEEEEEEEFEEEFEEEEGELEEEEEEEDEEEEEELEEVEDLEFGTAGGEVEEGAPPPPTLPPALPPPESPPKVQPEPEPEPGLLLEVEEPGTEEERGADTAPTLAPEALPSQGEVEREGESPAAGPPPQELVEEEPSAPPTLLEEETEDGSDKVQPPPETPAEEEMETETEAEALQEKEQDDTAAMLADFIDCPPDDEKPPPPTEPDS
# Sequence of UniProt P07205 (P07205 whole entry, looked up): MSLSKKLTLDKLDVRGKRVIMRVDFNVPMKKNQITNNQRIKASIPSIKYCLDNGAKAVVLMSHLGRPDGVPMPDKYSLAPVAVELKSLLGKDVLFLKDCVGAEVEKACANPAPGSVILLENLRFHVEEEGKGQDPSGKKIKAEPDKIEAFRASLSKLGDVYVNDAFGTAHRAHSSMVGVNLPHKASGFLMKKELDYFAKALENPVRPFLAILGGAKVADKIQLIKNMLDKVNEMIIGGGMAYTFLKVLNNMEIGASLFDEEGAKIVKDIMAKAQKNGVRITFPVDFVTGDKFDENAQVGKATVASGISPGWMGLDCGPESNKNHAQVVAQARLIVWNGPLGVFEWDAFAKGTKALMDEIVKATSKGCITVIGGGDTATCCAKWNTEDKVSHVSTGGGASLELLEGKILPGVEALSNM
# Sequence of UniProt O00628 (O00628 whole entry, looked up): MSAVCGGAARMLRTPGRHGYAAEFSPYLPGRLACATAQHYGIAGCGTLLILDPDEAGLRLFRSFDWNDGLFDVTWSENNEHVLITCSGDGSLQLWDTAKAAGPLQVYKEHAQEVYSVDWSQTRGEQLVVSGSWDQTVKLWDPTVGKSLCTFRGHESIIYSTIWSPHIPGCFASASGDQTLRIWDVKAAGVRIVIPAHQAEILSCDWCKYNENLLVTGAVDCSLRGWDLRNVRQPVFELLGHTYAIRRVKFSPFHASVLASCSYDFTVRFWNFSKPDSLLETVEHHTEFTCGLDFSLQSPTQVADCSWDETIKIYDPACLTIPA
# Sequence of UniProt Q8IWE5 (Q8IWE5 whole entry, looked up): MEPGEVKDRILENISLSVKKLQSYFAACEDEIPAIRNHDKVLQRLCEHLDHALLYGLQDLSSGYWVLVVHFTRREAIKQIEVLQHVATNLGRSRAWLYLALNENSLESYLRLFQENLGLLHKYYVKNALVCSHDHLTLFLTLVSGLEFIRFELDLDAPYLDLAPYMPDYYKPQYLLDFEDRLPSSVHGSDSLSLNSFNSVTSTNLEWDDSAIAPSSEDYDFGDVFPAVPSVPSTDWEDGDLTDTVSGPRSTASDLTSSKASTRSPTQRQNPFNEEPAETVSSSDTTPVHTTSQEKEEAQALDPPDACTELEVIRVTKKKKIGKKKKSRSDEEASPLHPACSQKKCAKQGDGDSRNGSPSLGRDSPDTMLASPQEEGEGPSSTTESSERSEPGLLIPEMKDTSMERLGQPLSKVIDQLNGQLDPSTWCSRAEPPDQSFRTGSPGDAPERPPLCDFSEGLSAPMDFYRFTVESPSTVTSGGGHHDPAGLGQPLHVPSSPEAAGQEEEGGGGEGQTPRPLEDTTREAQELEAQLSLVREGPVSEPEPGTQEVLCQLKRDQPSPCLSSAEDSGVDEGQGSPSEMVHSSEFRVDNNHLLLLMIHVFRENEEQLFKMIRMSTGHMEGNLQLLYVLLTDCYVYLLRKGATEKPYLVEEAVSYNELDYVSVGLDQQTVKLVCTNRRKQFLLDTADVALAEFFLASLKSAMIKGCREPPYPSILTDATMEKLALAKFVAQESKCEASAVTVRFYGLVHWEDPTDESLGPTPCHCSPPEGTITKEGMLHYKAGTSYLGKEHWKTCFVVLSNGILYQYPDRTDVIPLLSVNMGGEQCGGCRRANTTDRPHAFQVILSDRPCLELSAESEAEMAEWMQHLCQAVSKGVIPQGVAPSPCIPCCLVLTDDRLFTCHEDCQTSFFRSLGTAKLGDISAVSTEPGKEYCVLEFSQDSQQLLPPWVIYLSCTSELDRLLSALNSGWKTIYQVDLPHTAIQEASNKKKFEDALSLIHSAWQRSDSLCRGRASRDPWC
# Sequence of UniProt Q13523 (Q13523 whole entry, looked up): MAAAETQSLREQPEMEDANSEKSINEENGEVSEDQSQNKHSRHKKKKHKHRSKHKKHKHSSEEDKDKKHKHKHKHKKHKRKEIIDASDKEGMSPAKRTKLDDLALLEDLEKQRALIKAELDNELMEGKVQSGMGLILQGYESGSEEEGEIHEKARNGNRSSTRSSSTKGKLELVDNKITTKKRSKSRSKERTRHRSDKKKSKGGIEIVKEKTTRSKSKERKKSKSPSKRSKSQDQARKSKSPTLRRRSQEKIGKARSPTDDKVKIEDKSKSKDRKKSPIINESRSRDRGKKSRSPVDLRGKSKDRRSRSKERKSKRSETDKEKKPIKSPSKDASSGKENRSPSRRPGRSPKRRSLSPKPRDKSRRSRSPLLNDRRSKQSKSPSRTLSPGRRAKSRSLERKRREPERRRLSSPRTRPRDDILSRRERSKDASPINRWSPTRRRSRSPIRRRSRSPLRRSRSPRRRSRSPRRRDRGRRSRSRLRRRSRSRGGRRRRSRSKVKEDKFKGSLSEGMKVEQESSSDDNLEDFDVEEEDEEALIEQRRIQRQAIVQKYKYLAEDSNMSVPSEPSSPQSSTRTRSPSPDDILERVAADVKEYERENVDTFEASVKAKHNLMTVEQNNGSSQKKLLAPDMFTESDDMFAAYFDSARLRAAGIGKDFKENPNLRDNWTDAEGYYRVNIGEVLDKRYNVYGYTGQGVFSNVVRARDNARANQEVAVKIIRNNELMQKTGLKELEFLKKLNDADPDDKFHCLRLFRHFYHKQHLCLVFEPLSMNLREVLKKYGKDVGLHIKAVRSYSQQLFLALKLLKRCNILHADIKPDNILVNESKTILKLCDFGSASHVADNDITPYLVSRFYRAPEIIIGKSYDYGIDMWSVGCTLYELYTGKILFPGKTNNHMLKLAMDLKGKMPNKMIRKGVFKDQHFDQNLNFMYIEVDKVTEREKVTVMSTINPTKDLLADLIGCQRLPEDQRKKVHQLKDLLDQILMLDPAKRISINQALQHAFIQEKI
Target,log2 fold change [1],log2 fold change [2],log2 fold change [3],log2 fold change [4],log2 fold change [5],log2 fold change [6],log2 fold change [7],log2 fold change [8],log2 fold change [9],log2 fold change [10],log2 fold change [11],log2 fold change [12],log2 fold change [13],log2 fold change [14],log2 fold change [15],log2 fold change [16],log2 fold change [17],log2 fold change [18],log2 fold change [19],log2 fold change [20]
PXK (UniProt Q7Z7A4),-0.01,0.086,-0.026,0.025,0.226,0.012,0.029,-0.106,-0.001,0.098,-0.057,-0.044,-0.279 (active),-0.073,0.014,0.018,0.021,-0.002,-0.043,0.008
PIK3R1 (UniProt P27986),-0.061,0.029,-0.074,0.015,-0.117,0.108,0.009,-0.013,-0.026,0.017,-0.08,-0.056,-0.016,-0.021,-0.026,0.029,0.007,-0.013,0.028,0.126
PCBP2 isoform 3 (UniProt Q15366),0.037,0.083,-0.095,-0.156,-0.132,-0.058,0.007,0.018,-0.08,0.004,0.001,-0.074,-0.102,-0.088,0.062,0.099,0.104,0.019,-0.015,-0.023
PGK2 (UniProt P07205),0.009,-0.036,0.066,0.096,0.11,-0.013,-0.137,-0.029,-0.006,-0.092,-0.056,-0.032,-0.038,-0.134,0.021,-0.056,-0.121,0.172,-0.532 (active),-0.012
PELP1 (UniProt Q8IZL8),0.005,-0.115,-0.007,0.007,0.004,-0.047,0.064,-0.034,0.063,-0.009,0.071,-0.068,-0.046,0.071,-0.022,-0.003,0.038,0.078,-0.084,-0.027
PRMT3 (UniProt O60678),0.048,0.034,-0.155,0.011,-0.153,-0.02,-0.044,-0.004,-0.126,0.081,0.042,-0.05,-0.187,-0.034,0.055,0.041,0.042,-0.023,-0.027,-0.027
PTPN23 (UniProt Q9H3S7),0.028,0.053,-0.07,-0.096,-0.199,0.059,-0.016,0.02,-0.069,0.034,-0.039,0.011,-0.081,-0.063,0.06,0.05,0.05,0.037,-0.065,-0.024
PRIM2 (UniProt P49643),0.007,-0.019,-0.063,-0.06,-0.128,0.021,0.015,0.046,-0.018,0.101,-0.035,-0.141,-0.16,-0.061,0.058,0.098,0.135,0.033,-0.096,-0.018
PEX7 (UniProt O00628),0.101,-0.025,-0.047,0.048,-0.025,-0.007,0.05,0.04,0.034,0.085,-0.017,-0.031,-0.022,-0.03,-0.077,0.013,0.074,-0.017,-0.051,0.042
PRPF4B (UniProt Q13523),0.188,-0.096,0.153,-0.626 (active),0.081,-0.163,0.005,-0.056,0.117,0.069,-0.057,-0.075,-0.022,-0.065,-0.008,0.025,0.033,0.01,0.055,-0.328 (active)
PSMD13 (UniProt Q9UNM6),0.126,0.003,-0.002,0.082,0.023,-0.018,-0.114,-0.008,0.095,-0.019,-0.049,0.015,-0.044,0.006,-0.018,0.001,-0.017,0.033,0.044,-0.108
POLR2B (UniProt P30876),0.024,-0.005,0.079,0.054,-0.055,0.324 (active),-0.054,-0.006,-0.029,-0.014,-0.054,0.059,-0.043,-0.106,0.061,-0.089,0,0.1,0.09,-0.065
PMPCB (UniProt O75439),0.035,0.025,-0.054,0.089,0.098,-0.04,0.105,0.046,0.269 (active),0.053,-0.03,0.024,-0.02,0.023,-0.043,-0.009,0.037,-0.103,-0.012,0.023
PCBP1 (UniProt Q15365),-0.007,0.033,-0.057,-0.086,-0.111,-0.026,0.064,-0.004,-0.119,-0.011,0.007,-0.015,-0.069,-0.021,0.044,0.055,0.075,0.028,-0.046,0.002
PLEKHM2 (UniProt Q8IWE5),-0.09,-0.024,-0.054,-0.002,-0.072,-0.077,0.001,-0.08,-0.028,0.096,0.01,-0.102,-0.315 (active),-0.107,0.024,0.072,0.109,-0.058,-0.009,-0.125
PSMD2 (UniProt Q13200),0.079,0,-0.031,0.061,0.031,-0.005,-0.12,-0.006,0.07,-0.038,-0.018,0.012,0.005,0.038,-0.024,0.01,-0.006,-0.018,0.03,-0.082
